Screens: PubChem BioAssay, several laboratories
Rows were chosen to be rich in hits. Some 4.8% of all compounds tested hit in one or more screens of this group.
Calb FLC: C. albicans growth inhibition with fluconazole, primary screen, CaCi-2 strain, Alamar Blue fluorescence; C. albicans CaCi-2 (fluconazole-resistant clinical isolate) + fluconazole, 48 h; 0.57% of 300,000 active; growth inhibition, % (no concentration beside the values);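 active means growth inhibition above about 58% in most replicates, limit read from the data, passing the limit was not always enough; inconclusive means exactly half the replicates above a set limit; inactive means most replicates below a set limit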;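 further: all wells also contain fluconazole at 8 µg/ml as a sub-toxic cotreatment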
MPTP inh: mitochondrial permeability transition pore inhibitors, primary screen, biochemical, isolated mouse mitochondria, absorbance; Ca2+ swelling absorbance, 30 min; AID 602449, 2012; inhibition, % at 10 µM; 1.4% of 360,000 active;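 active means inhibition of 50% or more, scaled per plate between neutral and stimulator controls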
Beta apoptosis: inhibitors of cytokine-induced beta cell apoptosis, primary screen, luminescence; INS-1E cytokine-induced death, ATP luminescence, 48 h; percent of positive-control rescue, neutral wells zero; protection from apoptosis, % (test concentration not listed); 0.8% of 300,000 active; AID 435005, 2010;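 active means Every replicate reaches about 75%, or at least half do and their mean reaches it too, limit read from the data; inconclusive means At least half of replicates reach the limit but their mean does not; inactive means Under half of replicates reach the limit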;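 further: higher means more ATP so stronger rescue from cytokine killing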
Mdm2-MdmX inh: inhibitors of human Mdm2-MdmX association, primary screen, cell-based, luminescence, split luciferase, SaOS-2, uHTS | AID 485346, 2010 | inhibition, % at 8 µM | SaOS-2 split-luciferase Mdm2/MdmX complementation | 3% of 330,000 active;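 active means inhibition of at least 50% at 8 µM in the primary screen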
Target sequence (O15151 whole entry, looked up): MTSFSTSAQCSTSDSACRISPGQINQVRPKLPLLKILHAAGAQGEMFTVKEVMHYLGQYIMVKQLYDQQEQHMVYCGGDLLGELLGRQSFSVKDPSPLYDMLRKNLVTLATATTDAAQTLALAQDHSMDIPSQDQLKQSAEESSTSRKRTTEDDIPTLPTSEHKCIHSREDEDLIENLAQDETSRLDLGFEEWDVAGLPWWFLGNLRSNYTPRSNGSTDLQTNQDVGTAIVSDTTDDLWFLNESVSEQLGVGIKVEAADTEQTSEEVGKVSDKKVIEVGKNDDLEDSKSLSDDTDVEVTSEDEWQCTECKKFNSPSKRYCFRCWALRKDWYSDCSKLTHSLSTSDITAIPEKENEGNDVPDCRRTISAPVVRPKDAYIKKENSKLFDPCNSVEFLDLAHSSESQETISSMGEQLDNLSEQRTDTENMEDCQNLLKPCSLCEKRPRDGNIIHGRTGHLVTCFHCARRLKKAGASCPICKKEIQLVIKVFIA
Target sequence (Q00987 whole entry, looked up): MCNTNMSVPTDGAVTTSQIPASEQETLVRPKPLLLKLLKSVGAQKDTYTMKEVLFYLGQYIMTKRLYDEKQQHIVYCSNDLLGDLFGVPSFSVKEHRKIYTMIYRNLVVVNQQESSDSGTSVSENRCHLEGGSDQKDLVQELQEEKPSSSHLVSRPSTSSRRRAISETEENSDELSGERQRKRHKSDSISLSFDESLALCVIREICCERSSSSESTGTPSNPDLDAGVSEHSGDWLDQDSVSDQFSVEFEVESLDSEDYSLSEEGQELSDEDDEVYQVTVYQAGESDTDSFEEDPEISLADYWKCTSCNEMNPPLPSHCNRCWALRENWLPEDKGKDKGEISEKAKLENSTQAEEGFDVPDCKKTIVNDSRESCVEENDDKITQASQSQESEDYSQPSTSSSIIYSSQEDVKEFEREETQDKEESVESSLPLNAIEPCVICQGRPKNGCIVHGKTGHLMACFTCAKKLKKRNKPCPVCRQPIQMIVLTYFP
CSC inhib: cancer stem cell viability inhibitors, primary screen, luminescence. cancer stem cell-like cells viability. inhibition, % at 7.5 µM. 1.1% of 300,000 active; in the data active means inhibition above about 75%; inconclusive means no clear call, values can overlap the other calls; tested in HMLE shEcad cells
Rh123 counter: fluorescence retest of MPTP screen hits in isolated mitochondria, single concentration; 78% of 5,000 active; shares compounds with MPTP inh; inhibition, % at 10 µM; AID 624504, 2012; membrane potential, Rhodamine 123 fluorescence; in the data active means inhibition above about 22%
MPTP swell DR: mitochondrial permeability transition pore inhibitors, dose response, biochemical, absorbance, uHTS hits. isolated mitochondria swelling. 58% of 780 active. shares compounds with MPTP inh. IC50, µM; in the data active means IC50 below about 20 µM
MPTP cs DR: fluorescent counter-screen in isolated mitochondria, dose response, counter-screen for MPTP inhibitor project, biochemical, fluorescence, uHTS hits; IC50, µM; 49% of 780 active; AID 651564, 2012; shares compounds with MPTP inh; isolated mitochondria counterscreen, fluorescence read-out; in the data active means IC50 below about 80 µM
Large screens that a line does not name were inactive (follow-up assays come after a bar, where shown).

CCOC(=O)c1ccc(NC(=S)N2CCSC2c2c(F)cc(F)cc2F)cc1 (stereo not given)	none
FC(F)Oc1ccc(NC(=S)NC2CCSc3ccccc32)cc1 (stereo not given)	MPTP inh 83.2 | Rh123 counter 79.0
CN1C(=O)[C@H]2[C@@H](c3ccc(C(F)(F)F)cc3)N[C@]3(CCCN(Cc4ccc(Cl)cc4)C3=O)[C@H]2C1=O	none (no result: Calb FLC, Beta apoptosis, Mdm2-MdmX inh, CSC inhib)
COc1ccc(NC(=O)NCc2ccc(Cl)cc2)cc1	none
COC(=O)c1cc([N+](=O)[O-])c(C)c(C)n1	MPTP inh 54 (no result: Calb FLC, Beta apoptosis, Mdm2-MdmX inh, CSC inhib) | Rh123 counter inactive | MPTP swell DR inactive | MPTP cs DR inactive
Cc1nn(-c2ccccc2)c(N2CCCC2)c1/C=N/O	MPTP inh 50 | Rh123 counter inactive | MPTP swell DR inactive | MPTP cs DR inactive
COCCn1c(C)cc(C(=O)CSc2ccc(NC(C)=O)cc2)c1C	none
CCOc1ccc(CCNS(=O)(=O)c2c(C)nc3sccn3c2=O)cc1OCC	none (no result: Calb FLC, Beta apoptosis, Mdm2-MdmX inh, CSC inhib)
O=C(Nc1ccccc1Br)C1CCC(=O)N1Cc1ccccc1Cl (stereo not given)	Calb FLC inconclusive, MPTP inh 66 | Rh123 counter 78
COc1ccc(OC)c(C(=O)CN2C(=O)C(=O)N(C3CCCC3)C2=O)c1	none (no result: Calb FLC)
O=C(c1cc2nc(-c3ccc(F)cc3)cc(C(F)(F)F)n2n1)N1CCCCC1c1cccnc1 (stereo not given)	MPTP inh 90 | Rh123 counter 90
Cc1sc(NC(=O)c2cc(-c3ccccc3)nc3ccccc23)c(C(N)=O)c1C	none
CC(=NNc1nc2ccccc2s1)c1ccncn1	none (no result: Calb FLC, Beta apoptosis, Mdm2-MdmX inh, CSC inhib)
CCC(=O)N1CCC(C)(C(=O)NCc2cccc(OC)c2)C1 (stereo not given)	none (no result: Calb FLC, Beta apoptosis, Mdm2-MdmX inh, CSC inhib)
Cc1ccc(CNC(=O)COC(=O)c2cc(C)oc2C)cc1	none (no result: Calb FLC)
O=S(=O)(Nc1ccc2c(c1)OCCO2)c1ccc2oc3ccccc3c2c1	MPTP inh 68 | Rh123 counter 81
COc1ccc(CNC(=O)Nc2ccc([N+](=O)[O-])cc2)cc1	MPTP inh 99 | Rh123 counter 82
[O-][n+]1c2c(c3c4non(O)c4ccc31)CCCC2	MPTP inh 96 (no result: Beta apoptosis, CSC inhib) | Rh123 counter 83
COc1cc(C(=O)N2CCCC(C)(C(=O)NS(=O)(=O)C3CC3)C2)cc(OC)c1OC (stereo not given)	none (no result: Calb FLC, Beta apoptosis, Mdm2-MdmX inh, CSC inhib)
O=C(Nc1cccc(S(=O)(=O)Nc2ccc(Cl)cc2)c1)c1ccc(Cl)nc1	MPTP inh 92.0, Beta apoptosis 78.7 | Rh123 counter 80.2
NC(=O)c1nnn(Cc2cc(Cl)c(C(=O)c3ccc(Cl)cc3)c(Cl)c2)c1N	MPTP inh 73.1 (no result: Calb FLC, Beta apoptosis, Mdm2-MdmX inh, CSC inhib) | Rh123 counter 90.9
S=C(NCc1ccccc1)Nc1ccc(Cl)cc1	MPTP inh 72 | Rh123 counter 81
CCCC[C@@H]1CNCCN1CCc1cccc2ccccc12	MPTP inh 65.4 | Rh123 counter inactive | MPTP swell DR 12.3 | MPTP cs DR inactive
CCC1CCc2sc(C(=O)NC3CCN(Cc4ccccc4)CC3)cc2C1 (stereo not given)	MPTP inh 76 | Rh123 counter inactive | MPTP swell DR 11 | MPTP cs DR 27
Cc1ccc(NC(=O)Cn2c(=O)oc3cc(S(=O)(=O)N4CCC(C)CC4)ccc32)cc1C	MPTP inh 70, Beta apoptosis 76 | Rh123 counter 90
O=C1/C(=C/c2ccc(O)c(O)c2)SC(=S)N1Nc1ccccc1	Calb FLC 114, MPTP inh 101 (no result: Beta apoptosis, Mdm2-MdmX inh, CSC inhib) | Rh123 counter 56
COc1ccc(-c2noc(N3CCC(C(=O)NC(C)c4ccccc4)CC3)n2)cc1 (stereo not given)	none
COc1ccc(CN2CCN(CCCCOc3ccc(Cl)cc3)CC2)c(OC)c1OC	MPTP inh 66.3 | Rh123 counter 28.9
Cc1ccc(F)cc1C(=O)N1CCCCC1c1cc(C(=O)NC(C)C)no1 (stereo not given)	none (no result: Calb FLC, Beta apoptosis, Mdm2-MdmX inh, CSC inhib)
